PubChem BioAssay (Tox21)
Records with an inconclusive call do not appear. The source made the active and inactive calls. Unless noted, calls follow the shape of the dose curve; as a rule, active = well fitted curve in the direction sought with a large enough effect in the repeat runs; inconclusive = weak or mixed curves; inactive = no such curve, though single readings can be large; an effect the other way counts as inactive or inconclusive.

How the values were obtained:
[1] = qHTS assay to identify small molecule agonists of the vitamin D receptor (VDR) signaling pathway - cell viability counter screen (AID 743224); also: series mostly up to about 63 µM; % is scaled to controls: 0 for no effect and ±100 for the full control effect; nearly all actives have a fitted effect of over 50% in size
Method in brief: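 Cytotoxicity counter screen: VDR-bla cells, 16 h compound exposure at 37C, 5% CO2; CellTiter-Glo luminescence, 30 min RT, same wells as bla read.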

[2] = qHTS assay to identify small molecule antagonists of the vitamin D receptor (VDR) signaling pathway - cell viability counter screen (AID 743225); also: % is scaled to controls: 0 for no effect and ±100 for the full control effect; nearly all actives have a fitted effect of over 50% in size
Method in brief: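 Parallel cytotoxicity test: VDR-UAS-bla HEK 293T, 3 nM (final) 1-alpha,25-dihydroxyvitamin D3 with test compound, 16 h, 37C. Endpoint is CellTiter-Glo luminescence in the same wells.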

[3] = qHTS assay to identify small molecule agonists of the NFkB signaling pathway (AID 1159509; active = well fitted curve in the direction sought with a large enough effect in the signal ratio in the repeat runs, not every such curve was filed as active; the % refers to the signal ratio; also: series mostly up to about 61 µM; % is scaled to controls: 0 for no effect and ±100 for the full control effect)
Method in brief: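 Readout: FRET fluorescence, 405 nm excitation, 460/530 nm emission; beta-lactamase expression disrupts FRET. Cells: ME-180 stably carrying NF-kB-driven bla reporter. Compound exposure 5 hr, 37 C, 5% CO2.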

[4] = qHTS assay to identify small molecule agonists of the NFkB signaling pathway - cell viability counter screen (AID 1159515; calls by dose curve; also: series mostly up to about 61 µM; % is scaled to controls: 0 for no effect and ±100 for the full control effect; nearly all actives have a fitted effect of over 55% in size)
Method in brief: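 ME-180 NFkB-bla cells, 2,000/well; overnight attach; compound 5 hr, 37 C/5% CO2; LiveBLAzer substrate 1.5 hr RT; then CellTiter-Glo in same wells, 30 min RT, luminescence read.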

[5] = qHTS assay to identify small molecule agonists of the endoplasmic reticulum stress response signaling pathway (AID 1159516; active = well fitted activation curve with a large enough effect in the signal ratio in the repeat runs, not every such curve was filed as active; the % refers to the signal ratio; also: % is scaled to controls: 0 for no effect and ±100 for the full control effect)
Method in brief: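 HeLa ESRE-bla reporter line; cpd 5 h, 37 C/5% CO2; LiveBLAzer B/G FRET substrate 2 h RT; ex 405, em 460/530 nm.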

[6] = qHTS assay to identify small molecule agonists of the endoplasmic reticulum stress response signaling pathway - cell viability counter screen (AID 1159517; calls by dose curve;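 also: HeLa cells carrying an ER stress response element beta-lactamase reporter; series mostly up to about 61 µM; % is scaled to controls: 0 for no effect and ±100 for the full control effect; nearly all actives have a fitted effect of over 50% in size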)
Method in brief: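 After overnight attachment, ESRE-bla HeLa cells were treated with Tox21 library compounds for 5 hr. CellTiter-Glo luminescence, read 30 min post-addition at room temperature, reported viability.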

[7] = qHTS assay to identify small molecule antagonists of the retinoid-related orphan receptor gamma (ROR-gamma) signaling pathway - cell viability counter screen (AID 1159520); also: % is scaled to controls: 0 for no effect and ±100 for the full control effect; nearly all actives have a fitted effect of over 50% in size
Method in brief: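 Cytotoxicity was read from cellular ATP (CellTiter-Glo luminescence) after 16 hr at 37 C with 1 uM doxycycline induction. The inducer was added 2 hr after compound transfer to Tet-on ROR gamma CHO cells.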

[8] = target: Nuclear receptor ROR-gamma (Homo sapiens) (UniProt P51449); test: qHTS assay to identify small molecule antagonists of the retinoid-related orphan receptor gamma (ROR-gamma) signaling pathway (AID 1159521)
Method in brief: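 Decreased RORE-driven luciferase luminescence indicates antagonism. Tet-on RORγ CHO cells received compound, then 1 uM final doxycycline 2 h later; signal read after 16 h incubation.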

[9] = qHTS assay to identify small molecule agonists of the AP-1 signaling pathway (AID 1159526; calls by dose curve; also: % is scaled to controls: 0 for no effect and ±100 for the full control effect)
[10] = qHTS assay to identify small molecule agonists of the AP-1 signaling pathway - cell viability counter screen (AID 1159525; calls by dose curve; also: nearly all actives have a fitted effect of over 55% in size)
Method in brief: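 Intracellular ATP by Cell Titer Glo luminescence (30 min, RT) in the same ME-180 AP-1-bla wells after the 5 h compound exposure at 37 °C. Normalised to tetra n-octyl ammonium bromide and DMSO controls.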

CCCS(=O)c1ccc2nc(NC(=O)OC)[nH]c2c1 (centres undefined)
inactive: Potency [1] | Potency [2] | outcome [3] | outcome [4] | outcome [5] | outcome [6] | Potency [7] | Potency [8] | Potency [9]

CCOC(=O)C1CC(=O)C(=C(O)C2CC2)C(=O)C1 (centres undefined)
inactive: Potency [1] | Potency [2] | outcome [3] | outcome [4] | outcome [5] | outcome [6] | Potency [7] | Potency [8] | Potency [9]

CN(C)CCOc1ccccc1Cc1ccccc1
inactive: Potency [1] | Potency [2] | outcome [3] | outcome [4] | outcome [5] | outcome [6] | Potency [7] | Potency [8] | outcome [10]

O=[N+]([O-])c1nccn1CO[C@@H](CO)[C@H](O)CO
inactive: Potency [1] | Potency [2] | outcome [3] | outcome [4] | outcome [5] | outcome [6] | Potency [7] | Potency [8] | Potency [9]

CCCCCCCCOC(=O)CCCCCCCCC(=O)OCCCCCCCC
inactive: Potency [1] | Potency [2] | outcome [3] | outcome [4] | outcome [5] | outcome [6] | Potency [7] | Potency [8] | Potency [9]

COc1cc2c(cc1N)oc1ccccc12
inactive: Potency [2] | outcome [3] | outcome [4] | outcome [5] | outcome [6] | Potency [7] | Potency [8] | Potency [9]

Clc1cccc(-c2cc(Cl)cc(Cl)c2)c1
inactive: Potency [1] | Potency [2] | outcome [3] | outcome [4] | outcome [5] | outcome [6] | Potency [7] | Potency [8]

CC(C)C(=O)OC/C=C/c1ccccc1
inactive: Potency [1] | Potency [2] | outcome [3] | outcome [4] | outcome [5] | outcome [6] | Potency [7] | Potency [8] | Potency [9]

CCCCc1ccc2nc(NC(=O)OC)[nH]c2c1
inactive: Potency [1] | Potency [2] | outcome [3] | outcome [4] | outcome [5] | outcome [6] | Potency [7] | Potency [8]

COc1ccc(S(=O)(=O)Nc2nnc(CC(C)C)s2)cc1
inactive: Potency [1] | Potency [2] | outcome [3] | outcome [4] | outcome [5] | outcome [6] | Potency [7] | Potency [8] | Potency [9]

NC(Cc1ccc(F)cc1)C(=O)O (centres undefined)
inactive: activity change, negative = cytotoxicity [1] 0.52% [at 5.95 µM] | viability change, negative = cytotoxic [2] 2.79% [at 6.95 µM] | activation [3] -1.04% [at 6.95 µM] | activity, negative = cytotoxic [4] -7.23% [at 6.95 µM] | activation [5] -3.08% [at 6.95 µM] | activity change, negative = cytotoxicity [6] 0.188% [at 6.95 µM] | activity, negative = cytotoxicity [7] 9.21% [at 8.39 µM] | activity change, negative = inhibition [8] -13.5% [at 8.39 µM] | viability change, negative = cytotoxic [10] -5.13% [at 6.97 µM]

C/C(=N\O)[C@@H](C)NCC(C)(C)CN[C@H](C)/C(C)=N/O
inactive: Potency [1] | Potency [2] | outcome [3] | outcome [4] | outcome [5] | outcome [6] | Potency [7] | Potency [8] | Potency [9]

CN1CCN(N)CC1
inactive: Potency [1] | Potency [2] | outcome [3] | outcome [4] | outcome [5] | outcome [6] | Potency [7] | Potency [8] | Potency [9]

C=CC1CO1 (centres undefined)
inactive: Potency [1] | Potency [2] | outcome [3] | outcome [4] | outcome [5] | outcome [6] | Potency [7] | Potency [8] | Potency [9]

C=CCc1cc(OC)c(O)c(C(=O)NCCO)c1
inactive: Potency [1] | Potency [2] | outcome [3] | outcome [4] | outcome [5] | outcome [6] | Potency [7] | Potency [8] | Potency [9]

O=Cc1ccc(O)c(O)c1O
inactive: Potency [2] | outcome [3] | outcome [4] | outcome [5] | outcome [6] | Potency [7] | Potency [8] | outcome [10]

CCCCCCCCCC#N
inactive: Potency [2] | outcome [3] | outcome [4] | outcome [5] | outcome [6] | Potency [7] | Potency [8] | outcome [10]

COc1ccccc1OCC(O)COC(N)=O (centres undefined)
inactive: Potency [1] | outcome [3] | outcome [4] | outcome [5] | outcome [6] | Potency [7] | Potency [8]

O=C1N(c2ccccc2)c2ccccc2C1(Cc1ccncc1)Cc1ccncc1
inactive: Potency [1] | Potency [2] | outcome [3] | outcome [4] | outcome [5] | outcome [6] | Potency [7] | Potency [8] | Potency [9]

CC(C)c1ccccc1
inactive: Potency [2] | outcome [3] | outcome [4] | outcome [5] | outcome [6] | Potency [7] | Potency [8] | outcome [10]

CCOC(=O)COc1ccc2c(c1)CC(NCC(O)c1cccc(Cl)c1)CC2 (centres undefined)
inactive: Potency [1] | outcome [3] | outcome [4] | outcome [5] | outcome [6] | Potency [7] | Potency [8]

CCOC(=O)NCCC[Si](OCC)(OCC)OCC
inactive: Potency [1] | Potency [2] | outcome [3] | outcome [4] | outcome [5] | outcome [6] | Potency [7] | Potency [8] | Potency [9]

O=c1[nH]c(=O)n([C@H]2C[C@H](O)[C@@H](CO)O2)cc1C(F)(F)F
inactive: Potency [1] | Potency [2] | outcome [3] | outcome [4] | outcome [5] | outcome [6] | Potency [7] | outcome [10] | Potency [9]

CC(CNC1CCCCC1)OC(=O)c1ccccc1 (centres undefined)
inactive: Potency [1] | Potency [2] | outcome [3] | outcome [4] | outcome [5] | outcome [6] | Potency [7] | outcome [10] | Potency [9]

O=c1oc2c(O)c(O)cc3c(=O)oc4c(O)c(O)cc1c4c23
inactive: Potency [1] | Potency [2] | outcome [3] | outcome [4] | outcome [5] | outcome [6] | activity, negative = cytotoxicity [7] 0.685% [at 19 µM] | viability change, negative = cytotoxic [10] 7.4% [at 15.8 µM] | activation [9] 21.4% [at 15.8 µM]

CCCCNc1cc(C(=O)O)cc(S(N)(=O)=O)c1Oc1ccccc1
inactive: Potency [1] | Potency [2] | outcome [3] | outcome [4] | outcome [5] | outcome [6] | Potency [7] | outcome [10] | Potency [9]
